Bioassay records deposited in PubChem BioAssay by National Center for Advancing Translational Sciences (NCATS).
Compounds with a hit are over-represented: about 19% of the library has one in this group of screens.
DT40 TDP1 CPT = growth inhibition of DT40 Tdp1-/-;hTDP1 cells with camptothecin (screen for TDP1 inhibitors); chicken DT40 Tdp1-/-;hTDP1 cells + 20 nM CPT, ATP luminescence, 48 h; Potency, µM (series often up to 46.2 µM), usual class: inhibitors; hit rate 12% among 420,000; AID 686979; further: nearly all actives have a fitted effect of over 55% in size
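Chicken DT40 Tdp1-/- cells stably complemented with human TDP1 were seeded at 400 cells/well in medium containing 20 nM camptothecin, exposed to pin-transferred compounds, and grown at 37 °C for at least 48 hr. Viability was read as ATP luminescence.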
Giardia killer = kills Giardia lamblia; Giardia lamblia trophozoite viability; AID 540267; hit rate 0.15% among 340,000; activity change, % at 7.66 µM, hits read low; in the data active means activity change below about -80%; inconclusive means between about -30% and that limit;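 further: parasites exposed to compound for two days anaerobically before the ATP read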
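Anaerobic 48 hrs incubation at 37 deg C of 100 trophozoites/well with test compounds; ATPLite 1-Step luminescence, 15-30 min RT, reports cellular ATP as viability.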
ELG1 DNA repair = blocks ELG1-dependent DNA repair in HEK293T cells. HEK293T ELG1-luciferase reporter, luminescence, 16 h; DNA damage induced by 5-fluorouridine. Potency, µM (titrated, usually from 46.1 µM), usual class: inhibitors. hit rate 2.3% among 330,000; further: nearly all actives have a fitted effect of over 55% in size
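Reporter activity after DNA damage by 5-fluorouridine is monitored. Compound-treated cells incubate 16 hr at 37 °C, then ONE-Glo is added for 30 min before luminescence reading.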
TDP1 cell noCPT = qHTS for Inhibitors of human tyrosyl-DNA phosphodiesterase 1 (TDP1): qHTS in cells in absence of CPT. DT40 Tdp1-/- hTDP1 cells, no CPT, ATP luminescence, 48 h. Potency, µM (top dose mostly 46.2 µM), actives largely listed as inhibitors. hit rate 15% among 420,000. AID 686978, 2013; further: nearly all actives have a fitted effect of over 55% in size
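Stably hTDP1-transfected Tdp1-null chicken DT40 cells were treated with library compounds minus camptothecin and grown for at least 48 hr at 37 °C, after which cellular ATP was quantified by luminescence.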
IL1B secr inh = blocks inflammasome-driven IL-1 beta release. THP-1 LPS/ATP IL-1B secretion, AlphaLISA, 16 h; active compounds read low. activity change, % at 57.5 µM. hit rate 4.7% among 360,000. AID 743279; in the data active means activity change below about -50%; inconclusive means mostly about -30% to -49%
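Secreted IL-1B measured by AlphaLISA bead assay after 16 h compound exposure of THP-1 cells; compounds (final up to 57.5 uM) added 1 h before LPS (250 ng/mL) and ATP (1.25 mM) stimulation; lower signal means less secretion.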
TDP1 block = TDP1 (human) enzyme inhibition. recombinant TDP1, AlphaScreen DNA substrate cleavage. hit rate 0.28% among 350,000. Potency, µM (highest dose often 130 µM), usual class: inhibitors. Q9NUW8; further: nearly all actives have a fitted effect of over 40% in size
Target sequence (Q9NUW8 whole entry, looked up): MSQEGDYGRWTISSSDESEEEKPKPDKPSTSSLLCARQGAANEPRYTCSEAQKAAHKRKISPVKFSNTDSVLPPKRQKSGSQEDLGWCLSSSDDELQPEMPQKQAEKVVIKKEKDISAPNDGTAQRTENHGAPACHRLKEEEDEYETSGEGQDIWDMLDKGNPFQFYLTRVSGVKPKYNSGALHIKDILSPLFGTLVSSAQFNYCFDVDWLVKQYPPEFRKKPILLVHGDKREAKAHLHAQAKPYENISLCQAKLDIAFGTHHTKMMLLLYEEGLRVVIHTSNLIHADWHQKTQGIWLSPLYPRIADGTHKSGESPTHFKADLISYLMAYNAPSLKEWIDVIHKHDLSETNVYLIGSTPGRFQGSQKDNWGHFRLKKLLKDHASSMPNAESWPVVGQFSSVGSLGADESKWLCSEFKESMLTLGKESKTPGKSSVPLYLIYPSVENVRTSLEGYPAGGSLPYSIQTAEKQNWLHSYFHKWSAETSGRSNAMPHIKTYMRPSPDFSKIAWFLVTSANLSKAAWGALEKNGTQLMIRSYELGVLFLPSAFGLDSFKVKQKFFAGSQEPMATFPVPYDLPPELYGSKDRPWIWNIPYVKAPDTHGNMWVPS
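Recombinant E. coli-expressed Tdp1 (1 nM) preincubated with compound 15 min at RT, then 5'-biotin/3'-phosphotyrosine-FITC DNA substrate (15 nM) added for 5 min. AlphaScreen beads (10 ug/ml) added, 10 min RT; tyrosine-FITC cleavage read as signal loss.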
Of the large screens only hits and unclear results are named; the others gave an inactive call. Unless noted, the call rests on the fitted dose curve; in most records, active means well fitted curve in the direction sought with a large enough effect; inconclusive means small, poorly fitted or top-dose-only effect, or another doubt; inactive means no such curve, though single readings can be large; an effect the other way counts as inactive or inconclusive.

S=C(NCCSCc1ccc(Cl)cc1)Nc1ccccc1	DT40 TDP1 CPT inconclusive, TDP1 cell noCPT inconclusive, IL1B secr inh inconclusive
CCOC(=O)c1c(NC(=O)c2cc(CC)on2)sc(C)c1C	none (no result: Giardia killer, ELG1 DNA repair, IL1B secr inh)
CCc1ccccc1OC[C@@H](O)CN[C@H]1CCCc2ccccc21	DT40 TDP1 CPT 16µM, TDP1 cell noCPT 6µM, IL1B secr inh inconclusive
CC(C)(C)C1CCc2nc(NC(=O)Cc3ccccc3)sc2C1 (stereo not given)	DT40 TDP1 CPT inconclusive, TDP1 cell noCPT inconclusive (no result: Giardia killer, ELG1 DNA repair, IL1B secr inh)
O=C(c1cccc([N+](=O)[O-])c1)N1CCN(c2ccc(Nc3ccccc3)nn2)CC1	DT40 TDP1 CPT inconclusive, TDP1 cell noCPT 21µM (no result: Giardia killer, ELG1 DNA repair, IL1B secr inh)
COc1cc2c(cc1OC)C1=NC(=O)CN1C(SCc1ccc(C)cc1)=N2	DT40 TDP1 CPT 6.5µM, ELG1 DNA repair inconclusive, TDP1 cell noCPT 2.6µM
O=[N+]([O-])c1ccc(C(=S)N2CCN(c3ccc(F)cc3)CC2)cc1	DT40 TDP1 CPT inconclusive, TDP1 cell noCPT inconclusive, IL1B secr inh inconclusive
COc1cc(N(C)C)cc(CN(C)CCc2ccc([N+](=O)[O-])cc2)c1O	TDP1 block 2.24µM (no result: DT40 TDP1 CPT, Giardia killer, ELG1 DNA repair, TDP1 cell noCPT, IL1B secr inh)
Cc1ccc(Nc2nc(NCc3ccco3)nc3nccnc23)cc1Cl	none (no result: ELG1 DNA repair, IL1B secr inh)
CCC(CC)c1nnc(NC(=O)CCNC(=O)c2ccccc2Cl)s1	none
Cc1ccccc1N1CCN(Cc2c[nH]c3ccccc23)CC1	DT40 TDP1 CPT 3.7µM, TDP1 cell noCPT 6.5µM, IL1B secr inh inconclusive
O=[N+]([O-])c1ccc2[nH]c(O)c(N=NC(=S)NCC3CCCO3)c2c1 (stereo not given)	DT40 TDP1 CPT inconclusive, TDP1 cell noCPT 14.6µM
CCOc1ccccc1NC(=O)CCSc1nc2n[nH]c(C)c2c(=N)n1-c1ccccc1Cl	DT40 TDP1 CPT inconclusive, ELG1 DNA repair 3.2µM, TDP1 cell noCPT inconclusive
Cc1csc2nc(-c3cccc(NC(=O)c4ccc(S(N)(=O)=O)cc4)c3)cn12	DT40 TDP1 CPT inconclusive, TDP1 cell noCPT 16µM (no result: Giardia killer, ELG1 DNA repair, IL1B secr inh)
CC(C)(C)c1ccc(C(=O)Nc2ccc(N3CCOCC3)cc2)cc1	DT40 TDP1 CPT 18µM, ELG1 DNA repair 18µM, TDP1 cell noCPT 18µM, IL1B secr inh inconclusive
Cc1ccc(CN2CCN(c3cccc4[nH]ccc34)CC2)cc1	DT40 TDP1 CPT 16µM, TDP1 cell noCPT inconclusive (no result: TDP1 block)
CCn1cc(C(=O)N2CCN(c3ccccc3F)CC2)c(=O)c2cc(S(=O)(=O)N(C)C)ccc21	TDP1 cell noCPT inconclusive (no result: Giardia killer, ELG1 DNA repair, IL1B secr inh)
COc1cc(CNS(=O)(=O)c2ccc3c(c2)CC(C)N3C(C)=O)cc(OC)c1OC (stereo not given)	DT40 TDP1 CPT 10µM, TDP1 cell noCPT inconclusive
COc1ccccc1NS(=O)(=O)c1ccc(N/N=C/c2c(C)nn(-c3ccccc3)c2N2CCCC2)c([N+](=O)[O-])c1	DT40 TDP1 CPT inconclusive, TDP1 cell noCPT 6.51µM
CC(c1ccccc1)C(NC(=O)OCC1c2ccccc2-c2ccccc21)C(=O)O (stereo not given)	DT40 TDP1 CPT inconclusive
COc1cc(NC(=O)C(C)(C)C)c(C(=O)OCC(=O)Nc2cc(C)on2)cc1OC	none (no result: Giardia killer, ELG1 DNA repair, TDP1 block)
CCOC(=O)Cn1c(=O)oc2cc(S(=O)(=O)N3CCN(c4cccc(C)c4)C(C)C3)ccc21 (stereo not given)	DT40 TDP1 CPT inconclusive, TDP1 cell noCPT inconclusive (no result: Giardia killer, ELG1 DNA repair, IL1B secr inh)
CCCN(CCC)CC(O)Cn1c2ccccc2c2ccccc21 (stereo not given)	DT40 TDP1 CPT inconclusive, TDP1 cell noCPT inconclusive, IL1B secr inh -75
COC(=O)C(C)(C)ONC(=O)Nc1ccc(Br)cc1	DT40 TDP1 CPT 23µM, ELG1 DNA repair inconclusive
CN1C(=O)CC2(C=CC(=O)C=C2OC(=O)c2ccccc2)c2ccccc21 (stereo not given)	none (no result: DT40 TDP1 CPT, ELG1 DNA repair, TDP1 cell noCPT, IL1B secr inh)
Nc1nc2c(ncn2[C@@H]2O[C@H](CNC(=O)[C@H](N)Cc3cncn3COCc3ccccc3)[C@@H](O)[C@H]2O)c(=O)[nH]1	none (no result: Giardia killer, ELG1 DNA repair, TDP1 block)
COC(=O)Nc1c(-c2ccccc2)nc2ccccn12	none
Brc1cccc[n+]1CCC[n+]1ccccc1Br	TDP1 cell noCPT inconclusive (no result: Giardia killer, ELG1 DNA repair, IL1B secr inh, TDP1 block)
Cc1ccc(OCCC(=O)N2CCN(c3ccc(O)cc3)CC2)cc1	DT40 TDP1 CPT inconclusive, ELG1 DNA repair 7.3µM, TDP1 cell noCPT 16µM (no result: TDP1 block)
